# Data taken from PubChem BioAssay (EPA / NIEHS).
# Records with an inconclusive call do not appear. Activity calls are given as the source filed them. How the source made its calls, unless noted: active means hit-call score of the fitted dose curve at least 0.9, where 1 is the maximum; inactive means score below 0.9.
# How the values were obtained:
# [1] = CCTE_Mundy_HCI_Cortical_NOG_NeuriteLength: CCTE's Neurite Outgrowth Assay in rat cortical cells for Neurite Length, Mundy Lab (AID 2284213)
# Summary of the method: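 First, rat primary cortical cells were plated and, 2 h later, given test chemical as a 1/10 dilution. Finally, βIII-tubulin immunostaining enabled automated imaging of neurite length.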
# [2] = CCTE_Mundy_HCI_Cortical_Synap_Neur_Matur_NeuriteSpotCountPerNeuron: CCTE's Synaptogenesis and Neurite Maturation Assay in rat cortical cells for Neurite Spot Count per Neuron Count, Mundy Lab (AID 2284215)
# Summary of the method: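 Rat cortical primary cultures; AraC DIV 5 to arrest glia; dosing + media change DIV 7; fixed DIV 12. Anti-MAP2/anti-synaptophysin, Hoechst nuclei; HCI puncta count per neuron, positive fitting direction vs DMSO.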
# [3] = CCTE_Mundy_HCI_Cortical_Synap_Neur_Matur_NeuriteCount: CCTE's Synaptogenesis and Neurite Maturation Assay in rat cortical cells for Neurite Count, Mundy Lab (AID 2284222);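 further: exposure from day 7 to day 12 in vitro with readout at day 12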
# Summary of the method: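 In this multiplexed morphology readout, rat primary cortical neurons are fixed at DIV 12 following dosing at DIV 7 and stained for MAP2, synaptophysin and nuclei. High-content image analysis yields neurite count.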
# [4] = CCTE_Mundy_HCI_Cortical_Synap_Neur_Matur_CellBodySpotCount: CCTE's Synaptogenesis and Neurite Maturation Assay in rat cortical cells for Cell Body Spot Count, Mundy Lab (AID 2284223)
# Summary of the method: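 Rat cortical neurons; AraC @ DIV 5; dose + media change DIV 7; fix DIV 12; anti-MAP2/anti-synaptophysin IF, Hoechst; HCI count of soma synaptophysin puncta/neuron; DMSO = negative control.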
# [5] = CCTE_Mundy_HCI_hNP1_Pro_ResponderAvgInten: CCTE's Proliferation Assay in human neuroprogenitor cells, Mundy Lab (AID 2284224; active means hit-call score of the fitted dose curve at least 0.9, where 1 is the maximum)
# Summary of the method: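 Proliferation was scored as BrdU labelling intensity in human neural progenitors derived from WA09 embryonic cells, measured 26.25 hours after chemical dosing. Activity was fitted relative to DMSO.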
# [6] = UKN2_HCS_IMR90_cell_viability: Viability Assessment in the University of Konstanz (UKN) Leist Lab Neural Crest Cell Migration Assay in human induced IMR90 Pluripotent Stem Cells (UKN2) (AID 2284233);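 further: cells exposed to compound for 24 h after a 24 h migration phase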
# Summary of the method: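 After calcein-AM/Hoechst staining, viability is quantified by high-content fluorescence imaging, relative to DMSO, in iPSC (IMR90)-derived neural crest cells. Exposure lasts 24 h, starting after a 24 h migration period on PLO/laminin/fibronectin coating.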
# [7] = CCTE_Mundy_HCI_Cortical_NOG_NeuronCount: CCTE's Neurite Outgrowth Assay in rat cortical cells for Neuron Count, Mundy Lab (AID 2284236; active means hit-call score of the fitted dose curve at least 0.9, where 1 is the maximum;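 further: neurons counted by imaging betaIII-tubulin and Hoechst stained cortical cells; cells exposed to compound for about 48 hours before fixation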)
# Summary of the method: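 Read-out: neuron number by high-content imaging of betaIII-tubulin (Alexa Fluor-488) and Hoechst-labelled rat primary cortical cells.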
# [8] = CCTE_Mundy_HCI_Cortical_NOG_BPCount: CCTE's Neurite Outgrowth Assay in rat cortical cells for Branch Point Count, Mundy Lab (AID 2284237)
# Summary of the method: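 Measured 50.33 h after dosing, this morphology endpoint uses rat primary cortical cultures labelled for betaIII-tubulin. Branch points are quantified by high-content imaging, with DMSO as negative control and baseline.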
# [9] = CCTE_Mundy_HCI_hNP1_Casp3_7: CCTE's Caspase-Glo 3/7 Assay in human neuroprogenitor cells for Apoptosis, Mundy Lab (AID 2284240)
# Summary of the method: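 Apoptosis is scored by activated caspase-3/7 luminescence in WA09-derived neural progenitor cells, measured 26.5 h after chemical dosing. Values represent gain of signal relative to DMSO vehicle.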
# [10] = CCTE_Mundy_HCI_hNP1_CellTiter: CCTE's Cell Titer-Glo 2 Assay in human neuroprogenitor cells for Viability, Mundy Lab (AID 2284241; active means hit-call score of the fitted dose curve at least 0.9, where 1 is the maximum;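 further: a hit is a drop in ATP luminescence versus DMSO meaning reduced viability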)
# Summary of the method: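 Human neural progenitor cells (hNP1, WA09-derived) were plated on poly-L-ornithine/laminin and grown 40 to 44 hours at 37 °C, 5% CO2 before chemical addition. Twenty-four hours later, ATP was measured by CellTiter-Glo luminescence; loss of signal versus DMSO indicates reduced viability.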
# [11] = CCTE_Mundy_HCI_Cortical_Synap_Neur_Matur_NeuronCount: CCTE's Synaptogenesis and Neurite Maturation Assay in rat cortical cells for Neuron Count, Mundy Lab (AID 2284242; active means hit-call score of the fitted dose curve at least 0.9, where 1 is the maximum)
# Summary of the method: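 Measured at DIV 12: fluorescently labelled neurons (Hoechst nuclei, MAP2) in rat primary cortical cultures, counted by high-content imaging. AraC suppressed glia from DIV 5; DMSO served as negative control.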
# [12] = IUF_NPC2c_oligodendrocyte_migration_120hr: Leibniz Research Institute for Environmental Medicine (IUF) 120-hour Neural Progenitor Cell Migration Assay for Oligodendrocyte Migration (NPC2c) (AID 2284297)
# Summary of the method: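 Read-out is the mean distance of O4-positive oligodendrocytes from the sphere core edge at 120 h, normalized to radial glia migration and fitted in the gain direction against DMSO. Spheres of primary human neural progenitors differentiated on laminin under continuous compound exposure.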
# [13] = IUF_NPC2a_radial_glia_migration_72hr: Leibniz Research Institute for Environmental Medicine (IUF) 72-hour Neural Progenitor Cell Migration Assay for Radial Glia Migration (NPC2a) (AID 2284299)
# Summary of the method: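 Spheres of human primary neural progenitors migrate on poly-D-lysine/laminin under compound exposure at 37C, 5% CO2. The 72 h radial glia migration distance comes from brightfield images, measured manually.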
# [14] = IUF_NPC2b_neuronal_migration_120hr: Leibniz Research Institute for Environmental Medicine (IUF) 120-hour Neural Progenitor Cell Migration Assay for Neuron Migration (NPC2b) (AID 2284300)
# Summary of the method: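 Read-out is mean distance from sphere edge to each TUBB3-positive neuron at 120 h, expressed relative to radial glia migration distance and to DMSO baseline. Single 0.3 mm human NPC spheres differentiated on laminin under continuous compound exposure.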
# [15] = IUF_NPC3_neuronal_differentiation_120hr: Leibniz Research Institute for Environmental Medicine (IUF) 120-hour Neuronal Differentiation Assay (NPC3) (AID 2284301)
# Summary of the method: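 Value is percent TUBB3-positive neurons among Hoechst-stained nuclei in the migration area, scored by trained CNN after 120 h differentiation. Primary hNPC spheres on poly-D-lysine/laminin, N2 medium, continuous dosing from day 0, half-refeed day 3; DMSO reference.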
# [16] = IUF_NPC5_oligodendrocyte_differentiation_120hr: Leibniz Research Institute for Environmental Medicine (IUF) 120-hour Oligodendrocyte Differentiation Assay (NPC5) (AID 2284304; active means hit-call score of the fitted dose curve at least 0.9, where 1 is the maximum;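 further: primary human fetal neural progenitor spheres plated to migrate and differentiate; share of O4-positive cells among Hoechst nuclei found by CNN image analysis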)
# Summary of the method: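 Oligodendrocyte differentiation was scored after 120 h as the O4-positive share of Hoechst-stained nuclei across the neurosphere migration area, using a trained convolutional neural network on high-content fluorescence images. Human fetal neural progenitor spheres were dosed from day 0, normalised to DMSO.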
# [17] = IUF_NPC4_neurite_area_120hr: Leibniz Research Institute for Environmental Medicine (IUF) 120-hour Neuronal Morphology Assay for Neurite Area (NPC4) (AID 2284305; active means hit-call score of the fitted dose curve at least 0.9, where 1 is the maximum)
# Summary of the method: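 Neurite area (pixels, nuclei excluded) of TUBB3-positive neurons from hNPC spheres differentiating 5 days under continuous exposure at 37 C, 5% CO2. High-content imaging; loss of signal versus DMSO control across 7 concentrations.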
# [18] = IUF_NPC2-5_cytotoxicity_72hr: Cytotoxicity Assessment at 72 hours in the Leibniz Research Institute for Environmental Medicine (IUF) Neural Progenitor Cell Migration and Differentiation Assay for Cytotoxicity (NPC2-5) (AID 2284306; active means hit-call score of the fitted dose curve at least 0.9, where 1 is the maximum;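 further: LDH release into supernatant measured by resorufin fluorescence marking membrane damage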)
# Summary of the method: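 Membrane-integrity cytotoxicity at 72 h, read as LDH-driven resorufin fluorescence in supernatant. hNPC spheres from fetal cortex differentiate on coated plates in N2 medium, 37C, 5% CO2; seven serial compound concentrations plus solvent control (DMSO ≤0.1%).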
# [19] = IUF_NPC2-5_cytotoxicity_120hr: Cytotoxicity Assessment at 120 hours in the Leibniz Research Institute for Environmental Medicine (IUF) Neural Progenitor Cell Migration and Differentiation Assay (NPC2-5) (AID 2284307; active means hit-call score of the fitted dose curve at least 0.9, where 1 is the maximum)
# Summary of the method: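 Sphere plating starts differentiation and exposure together at day 0. Compound solution is half-replaced on day 3. At 120 h, medium supernatant is taken for an LDH membrane-integrity read based on resazurin reduction to resorufin fluorescence.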
# [20] = IUF_NPC2-5_cell_number_120hr: Cell Number Assessment at 120 hours in the Leibniz Research Institute for Environmental Medicine (IUF) Neural Progenitor Cell Migration and Differentiation Assay (NPC2-5) (AID 2284308);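 further: count of Hoechst-stained nuclei in migration zone around plated human neural progenitor spheres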
# Summary of the method: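 hNPC spheres, one per well, PDL/laminin, N2 medium, 37C, 5% CO2. Dosing day 0 → half-medium change with fresh compound day 3 → fix 120 h. Readout: Hoechst+ nuclei count, migration area; 7 concentrations plus solvent control.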
# [21] = IUF_NPC2-5_viability_120hr: Viability Assessment at 120 hours in the Leibniz Research Institute for Environmental Medicine (IUF) Neural Progenitor Cell Migration and Differentiation Assay (NPC2-5) (AID 2284312)
# Summary of the method: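 Alamar blue resorufin fluorescence read after 5 days of differentiation, with compound present from day 0 and replenished at day 3. Primary hNPC spheres on laminin-coated plates, 37C; seven concentrations plus solvent control, fitted against DMSO.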
# [22] = IUF_NPC1_cytotoxicity_72hr: Cytotoxicity Assessment at 72 hours in the Leibniz Research Institute for Environmental Medicine (IUF) Neural Progenitor Cell Proliferation Assay (NPC1) (AID 2284332; active means hit-call score of the fitted dose curve at least 0.9, where 1 is the maximum;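 further: rising LDH signal means more cytotoxicity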)
# Summary of the method: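 Readout is fluorescence from LDH-dependent resazurin conversion, sampled from culture medium after compound contact lasting 72 h. Each well holds one 0.25-0.35 mm human progenitor sphere kept at 37C, 5% CO2 with EGF and FGF.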
# [23] = CCTE_Mundy_HCI_iCellGluta_NOG_NeuronCount: CCTE's Neurite Outgrowth Assay in iCellGluta cells for Neuron Count, Mundy Lab (AID 2284340; active means hit-call score of the fitted dose curve at least 0.9, where 1 is the maximum;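 further: cells fixed about 48 h after compound addition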)
# Summary of the method: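 Neuron count read by automated high-content imaging of Hoechst 33342 and betaIII-tubulin/Alexa Fluor-488 labelling in human iPSC glutamatergic neurons. Activity fitted relative to DMSO.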
structure (smiles),measurement,setting,value
C[C@@H]1CCO[C@H]2Cn3cc(C(=O)NCc4ccc(F)cc4F)c(=O)c(O)c3C(=O)N12,outcome,[1],inactive
same,AC50,[2],3.63 µM (active)
same,outcome,[3],inactive
same,outcome,[4],inactive
same,AC50,[5],15.6 µM (active)
same,outcome,[6],inactive
same,outcome,[7],inactive
same,outcome,[8],inactive
same,AC50,[9],10.1 µM (active)
same,AC50,[10],14.9 µM (active)
same,outcome,[11],inactive
same,outcome,[12],inactive
same,outcome,[13],inactive
same,outcome,[14],inactive
same,outcome,[15],inactive
same,outcome,[16],inactive
same,outcome,[17],inactive
same,outcome,[18],inactive
same,outcome,[19],inactive
same,outcome,[20],inactive
same,outcome,[21],inactive
same,outcome,[22],inactive
same,outcome,[23],inactive
